Assay results from PubChem BioAssay AID2685 (National Center for Advancing Translational Sciences (NCATS), 2010).
About 2,100 (0.66%) of roughly 320,000 compounds were called active. Inconclusive results (about 53%) are left out. The sample holds actives, similar compounds and a random draw of the others, so the mix is not that of the screen. Calls follow the shape of the dose curve; as a rule, active = well fitted inhibition curve with a large enough effect in the signal ratio, with a control signal flat (not every such curve was filed as active); inconclusive = small, poorly fitted or top-dose-only effect, or effect the other way, or a change in a side signal; inactive = flat fitted curve, though single readings scatter; the % refers to the signal ratio.
Potency is read from the fitted curve at half-maximal effect.

Test: qHTS Assay for Lipid Storage Modulators in Drosophila S3 Cells;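 as to cell number change: cells counted by Cell Tracker Red CMTPX staining in the red channel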; as to lipid storage change, negative = inhibition: % is scaled to controls: 0 for no effect and ±100 for the full control effect
Conditions: BODIPY lipid droplet fluorescence, 18-24 h, cells fed with added oleic acid; cell number change: measured here: cell count max response; series mostly up to 46.1 µM; lipid storage change, negative = inhibition: at the top concentration
How it was run: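 Drosophila S3 cells got compounds at several concentrations plus oleic acid (400 uM solution). Laser-scanning cytometry with 488 nm excitation read lipid droplets at 500-530 nm and cells at 575-640 nm. Percent activity was relative to 20 uM Triacsin C.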
For `CC(C)(C)c1ccc(C(=O)N/N=C2\C3CN4CCN(C3)CC2(c2ccccc2)C4)cc1`, the “lipid storage change, negative = inhibition” value was 23.5% (inactive) and the cell number change was 8.22%.
With `Cc1cccc(NC(=O)NC(C)C(c2ccccc2)N2CCN(C)CC2)c1` (stereo not drawn) the “lipid storage change, negative = inhibition” value was 4.89% (inactive) and the cell number change was -13.4%.
For `CCOC(=O)C(=NCCCN(C)C)NNc1ccc(Br)cc1`, the “outcome” value was “inactive” and the cell number change was 23.2%.
In the case of `CS(=O)(=O)N1CCC(C(=O)Nc2ccc(Cl)c(Cl)c2)CC1`, the “lipid storage change, negative = inhibition” value is reported as 17.7% (inactive) and the cell number change is reported as -6.77%.
In the case of `CCc1cc(C(=O)OC)c(NC(=O)CN2CCN(C(=O)c3ccco3)CC2)s1`, the “lipid storage change, negative = inhibition” value is reported as -16.1% (inactive) and the cell number change is reported as 13.8%.
For `CC(=O)c1cccc(NCC(=O)Nc2cccc(S(=O)(=O)N3CCCCC3)c2)c1`, the “lipid storage change, negative = inhibition” value was 24.6% (inactive) and the cell number change was 13.3%.
In the case of `CN(C(=O)c1ccccc1Cl)c1ccccc1`, the “lipid storage change, negative = inhibition” value is reported as -1.64% (inactive).
In the case of `CCC(C)(C)n1nnnc1C(c1cccnc1)N1CCN(c2cccc(C(F)(F)F)c2)CC1` (stereo not drawn), the “lipid storage change, negative = inhibition” value is reported as -18.5% (inactive) and the cell number change is reported as -8.43%.
With `Cc1cc(/C=C2\SC(=O)N(CC(=O)Nc3ccccc3F)C2=O)c(C)n1C` the “lipid storage change, negative = inhibition” value was -0.336% (inactive) and the cell number change was 1.47%.
In the case of `CC(C)[C@H](NC(=O)NC1CCN(Cc2ccccc2)CC1)C(=O)O`, the “lipid storage change, negative = inhibition” value is reported as -6.91% (inactive) and the cell number change is reported as 11.2%.
In the case of `CCOC(=O)Cc1csc(NC(=O)/C=C/c2ccccc2Cl)n1`, the “lipid storage change, negative = inhibition” value is reported as 12.2% (inactive) and the cell number change is reported as -1.33%.
With `CCN(C(=O)CCC(=O)N(CC)c1ccccc1)c1ccccc1` the “lipid storage change, negative = inhibition” value was 15.9% (inactive) and the cell number change was -0.108%.
With `COc1ccc([C@@H]2C[C@H](c3ccccc3)Oc3cc(OC)c(OC)c(OC)c32)cc1` the Potency was 4.61 µM (active) and the cell number change was -18.2%.
With `CC(=O)C(=Cc1ccc(O)cc1)C(C)=O` the “lipid storage change, negative = inhibition” value was -1.96% (inactive) and the cell number change was -7.54%.
In the case of `CC(C)(C)N(Cc1ccccc1)C(=O)COC(=O)CNS(=O)(=O)c1ccc2ccccc2c1`, the “lipid storage change, negative = inhibition” value is reported as 4.49% (inactive) and the cell number change is reported as -5.96%.
With `O=C(/C=C/c1cccc([N+](=O)[O-])c1)c1cccs1` the Potency was 23.1 µM (active) and the cell number change was -11.1%.
In the case of `Cn1c(=O)c2c(nc(NCCCO)n2C/C=C/c2ccccc2)n(C)c1=O`, the Potency is reported as 9.2 µM (active) and the cell number change is reported as -27.3%.
In the case of `CCN(c1ccccc1)S(=O)(=O)c1cc(C(=O)O)ccc1C`, the “lipid storage change, negative = inhibition” value is reported as 14.4% (inactive) and the cell number change is reported as -3.04%.
For `Cc1ccccc1NC(=O)CN1CCN(C(=O)c2ccco2)CC1`, the “lipid storage change, negative = inhibition” value was -7.52% (inactive) and the cell number change was 25%.
With `CCOCCCNC(=O)C1CCCN1C(=O)Nc1ccccc1[N+](=O)[O-]` (stereo not drawn) the “outcome” value was “inactive” and the cell number change was 3.63%.
With `COc1ccc(C(C[N+](=O)[O-])n2nc(C)cc2C)cc1` (stereo not drawn) the Potency was 5.17 µM (active) and the cell number change was -16.7%.
In the case of `Cc1ccsc1C(=O)OCC(=O)NCCNC(=O)COC(=O)c1sccc1C`, the cell number change is reported as 12.8% and the lipid storage change, negative = inhibition is reported as -4.96% [at 0.0737 µM] (inactive).
In the case of `Cc1cc2c(cc1S(=O)(=O)N(C)c1ccccc1)NC(=O)CO2`, the “lipid storage change, negative = inhibition” value is reported as -11.8% (inactive) and the cell number change is reported as -11.6%.
In the case of `Cc1ccc(OCCCC(=O)Nc2ccc(N3CCOCC3)cc2)c(C)c1`, the “outcome” value is reported as “inactive”.
With `O=[N+]([O-])c1ccc(-c2ccc(S(=O)(=O)N3CCOCC3)cc2)cc1` the “lipid storage change, negative = inhibition” value was 20.9% (inactive) and the cell number change was -1.81%.
With `O=C(CN1C(=O)/C(=C/c2ccco2)SC1=S)Nc1ccc(C(=O)O)c(O)c1` the Potency was 20.6 µM (active) and the cell number change was 25.4%.
In the case of `O=C(NCc1ccc2c(c1)OCO2)C1CCCN(S(=O)(=O)c2cccnc2)C1` (stereo not drawn), the “lipid storage change, negative = inhibition” value is reported as 10.6% (inactive) and the cell number change is reported as 9.61%.
With `CCc1nc(SCC(=O)NCc2ccco2)c2c(=O)n(C)c(=O)n(C)c2n1` the “outcome” value was “inactive”.
For `O=C(c1ccc(S(=O)(=O)Nc2cccc(C(F)(F)F)c2)cc1)N1CCC1`, the “outcome” value was “inactive” and the cell number change was 1.62%.
With `Cc1noc(C)c1S(=O)(=O)N1CCC(C(N)=O)CC1` the “lipid storage change, negative = inhibition” value was 12.8% (inactive) and the cell number change was -15.5%.
For `CC1CCCCN1C(=O)Cn1c(=O)n(CCC(=O)NCc2ccco2)c(=O)c2sccc21` (stereo not drawn), the “outcome” value was “inactive” and the cell number change was -5.81%.
In the case of `N#CCCN(C(=O)COc1ccc(C#N)cc1)c1ccc(F)cc1`, the “lipid storage change, negative = inhibition” value is reported as -8.49% (inactive) and the cell number change is reported as 6.15%.
In the case of `COc1cccc(N2CCN(c3nc(C)cc(=O)[nH]3)CC2)c1`, the “outcome” value is reported as “inactive” and the cell number change is reported as 15.9%.
In the case of `Cc1cc(NS(=O)(=O)c2c(C)[nH]c(=O)[nH]c2=O)ccc1Br`, the “lipid storage change, negative = inhibition” value is reported as 7.03% (inactive).
With `O=C(CN1CCN(C(=O)c2ccco2)CC1)Nc1cc(Cl)ccc1Cl` the “lipid storage change, negative = inhibition” value was -22.6% (inactive) and the cell number change was -13.1%.
For `O=C(O)CN1C(=O)C(=O)N(Cc2ccccc2F)C1=O`, the “lipid storage change, negative = inhibition” value was 17% (inactive) and the cell number change was 9.39%.
With `Cc1cccc(N(CC(=O)Nc2ccccc2F)S(C)(=O)=O)c1` the Potency was 6.51 µM (active).
In the case of `Cc1ccc2nc(-c3ccccn3)cc(C(=O)NC3CCN(C)CC3)c2c1`, the Potency is reported as 25.9 µM (active).
With `Cc1ccsc1/C=N/N=C/c1sccc1C` the Potency was 18.4 µM (active) and the cell number change was -16.1%.
With `COc1ccc(-c2nc(CSCC(=O)N3CCC(C(N)=O)CC3)c(C)o2)cc1OC` the “lipid storage change, negative = inhibition” value was 14.4% (inactive) and the cell number change was -1.8%.
With `Cc1c(OC(C)C(=O)NCc2ccccn2)ccc2c3c(c(=O)oc12)CCC3` (stereo not drawn) the Potency was 11.6 µM (active) and the cell number change was -27.2%.
In the case of `c1ccc(-c2nc(-c3nccc4ccccc34)oc2-c2ccccc2)cc1`, the “lipid storage change, negative = inhibition” value is reported as 3.9% (inactive) and the cell number change is reported as -5.47%.
With `O=C(Nc1ccccc1)c1ccc(S(=O)(=O)N2CCCCC2)cc1` the “lipid storage change, negative = inhibition” value was 1.31% (inactive) and the cell number change was -9.41%.
With `CCCNC(=O)COC(=O)c1ccc(N2CCCC2)c([N+](=O)[O-])c1` the “lipid storage change, negative = inhibition” value was -3.38% (inactive) and the cell number change was 10%.
In the case of `CC(C)(C)C(=O)N1CCN(c2ccc(NC(=O)c3ccc([N+](=O)[O-])o3)cc2)CC1`, the “outcome” value is reported as “inactive” and the cell number change is reported as 19.6%.
In the case of `Cc1cc(C)c(OCC(O)CNC(C)(C)C)c(C)c1` (stereo not drawn), the “outcome” value is reported as “inactive” and the cell number change is reported as 1.51%.
With `COC1=C/C(=C/c2c(N)n3nc(CC(=O)N4CCCCC4)sc3nc2=O)C=CC1=O` the Potency was 14.6 µM (active) and the cell number change was -9.68%.
